Reference: PMC4336329 (PLoS ONE, 2015)
In all, about 310,000 compounds went through this assay and about 14,000 (4.5%) showed an effect of 50% or more. Effects have a minus sign here. What follows is part of a selection rich in strong results, with near analogues and random picks from the rest.

Target: human ether-à-go-go-related gene (hERG) potassium channel (human, UniProt Q12809)
Experiment: primary screen, population patch clamp on CHO cells stably expressing hERG; higher = less effect of the substance
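Note: peak tail current of the secondary pulse compared with the same well before compound.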

Chain of human ether-à-go-go-related gene (hERG) potassium channel (Q12809 whole entry, looked up): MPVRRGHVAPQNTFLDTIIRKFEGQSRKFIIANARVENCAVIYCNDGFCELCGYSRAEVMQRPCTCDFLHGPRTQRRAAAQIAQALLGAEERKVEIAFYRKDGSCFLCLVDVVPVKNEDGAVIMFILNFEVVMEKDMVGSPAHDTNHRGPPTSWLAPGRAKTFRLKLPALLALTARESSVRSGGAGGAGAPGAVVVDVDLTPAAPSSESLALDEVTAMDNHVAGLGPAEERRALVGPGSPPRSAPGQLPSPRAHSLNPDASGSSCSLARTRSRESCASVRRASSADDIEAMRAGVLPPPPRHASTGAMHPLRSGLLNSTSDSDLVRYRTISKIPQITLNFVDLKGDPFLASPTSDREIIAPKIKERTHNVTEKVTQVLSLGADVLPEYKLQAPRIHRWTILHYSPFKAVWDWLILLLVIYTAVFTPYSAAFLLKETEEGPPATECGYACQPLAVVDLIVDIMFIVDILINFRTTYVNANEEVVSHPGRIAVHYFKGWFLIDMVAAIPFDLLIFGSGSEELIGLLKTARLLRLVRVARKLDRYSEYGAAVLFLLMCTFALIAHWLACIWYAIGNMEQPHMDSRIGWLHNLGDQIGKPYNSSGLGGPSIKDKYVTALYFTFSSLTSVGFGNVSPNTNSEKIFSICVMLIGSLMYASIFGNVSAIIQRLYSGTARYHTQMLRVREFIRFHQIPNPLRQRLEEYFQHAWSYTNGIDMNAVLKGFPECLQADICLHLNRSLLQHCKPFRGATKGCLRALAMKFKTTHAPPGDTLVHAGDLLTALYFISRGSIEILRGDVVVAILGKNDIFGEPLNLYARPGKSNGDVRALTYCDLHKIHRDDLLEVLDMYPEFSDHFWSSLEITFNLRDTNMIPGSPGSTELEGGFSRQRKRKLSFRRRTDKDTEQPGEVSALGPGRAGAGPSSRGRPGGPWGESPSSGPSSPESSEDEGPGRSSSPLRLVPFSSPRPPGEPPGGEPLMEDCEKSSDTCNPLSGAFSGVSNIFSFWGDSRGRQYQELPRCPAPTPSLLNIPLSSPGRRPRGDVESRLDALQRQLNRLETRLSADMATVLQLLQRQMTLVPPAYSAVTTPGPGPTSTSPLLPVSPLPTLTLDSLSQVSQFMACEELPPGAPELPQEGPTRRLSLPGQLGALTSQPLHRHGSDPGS

SMILES | hERG current change (%, negative = inhibition) at 10uM [%]
Clc1ccccc1OCCN1CCC(Cc2ccccc2)CC1.O=C(O)C(=O)O | -73.4
COc1ccc(-c2csc(N3CCN(c4cc5c(cc4Cl)nc(-c4ccncc4)n5CCOCCO)CC3)n2)cc1 | 12.6
O=C(Cc1ccc(Br)cc1)N1CCN(C(=O)c2ccco2)CC1 | -32.3
N#C/C(=C\c1ccco1)C(=O)NCc1ccccc1 | 4.87
CC(Oc1ccccc1)C(=O)N1CCN(c2ccc(N3CCCCC3)nn2)CC1 (stereo not shown) | -28.5
Cc1csc(Sc2nc3c(c(=O)[nH]c(=O)n3C)n2CCCc2ccccc2)n1 | 12.2
O=C(NCC1CCCCC1)c1cccc([N+](=O)[O-])c1 | 9.98
COc1ccc(C)cc1NC(=O)CCNS(=O)(=O)c1cccc(C(F)(F)F)c1 | -27.6
CCC(=O)N(CCc1ccccc1C)Cc1cc2cc3c(cc2[nH]c1=O)OCO3 | -3.05
Br.COc1cccc(CNCC2CCCO2)c1 (stereo not shown) | 13.9
CC1(C)CCC(=O)N2CC[C@H]3C[C@H](OC(=O)Nc4ccc5c(c4)OCO5)C[C@@H]1[C@H]32 | -0.41
CC(=O)Nc1ccc(S(=O)(=O)N2CCN(c3nc4ccccc4n3CC(C)C)CC2)cc1 | -30.9
CC1(C)OC(C)(C)/C(=C/Nc2ccccc2)C1=O | 10.2
CC(O)C(=O)N/N=C/c1ccccc1C(=O)O (stereo not shown) | 14
Cc1ccc(S(=O)(=O)N/N=C/c2ccc(OS(=O)(=O)c3ccc(C)c([N+](=O)[O-])c3)cc2)cc1 | 7.76
COc1cccc(Nc2cc(C)nc3ccccc23)c1 | -73.1
COc1ccc(NC(=O)C(Sc2nnc3ccccn23)c2ccccc2)cc1Cl (stereo not shown) | -1.62
Cc1ccc(C(=O)Nc2ccccc2SCC2CSc3nc4ccccc4c(=O)n32)cc1 (stereo not shown) | -68.4
CN(c1ccc(OCC(=O)N2CCOCC2)cc1)S(=O)(=O)c1ccc(F)cc1 | -9.15
Cc1ccc(S(=O)(=O)N2CCC(N3CCC(C)CC3)CC2)cc1 | -29.1
COC(=O)c1ccccc1NC(=O)Cn1c(=O)n(CCC(=O)NC2CCN(Cc3ccccc3)CC2)c(=O)c2ccccc21 | -34.8
c1ccc(CSc2nnnn2-c2ccccc2)cc1 | -3.94
COC(=O)Cc1c[nH]c2cccc(OCC(O)CN(Cc3ccc([N+](=O)[O-])cc3)C(C)(C)C)c12.Cl (stereo not shown) | -4.66
COc1ccc(CCNCc2ccccc2F)cc1.O=C(O)C(=O)O | -22.8
CN1/C(=C\C=C\C2=[N+](C)c3ccc4ccccc4c3C2(C)C)C(C)(C)c2ccccc21.[O-][Cl+3]([O-])([O-])[O-] | -75.7
